# Results reported in ChEMBL document CHEMBL4513151, “CO-ADD screening of Institut Català d'Investigació Química (Spain) compounds”.
# Values joined by “and” are separate entries in the source; they are usually repeats but may differ in a detail not shown here. Equal values may be shown once. Measured potencies and affinities stand elsewhere.
# Columns and labels:
# Klebsiella pneumoniae = settings: Concentration 32 ug.mL-1, ASSAY_TEST Inhibition of Bacterial Growth, detection method Absorption (OD600), MEDIA CAMHB, plate type 384well, NBS, CORNING #3640, time 18 hr
# Candida albicans = settings: 32 ug/mL
# Cryptococcus neoformans = settings: Concentration 32 ug.mL-1, ASSAY_TEST Inhibition of Fungal Growth, detection method Resazurin, Absorption (OD600-OD570), plate type 384well, NBS, CORNING #3640
Structure (SMILES),Inhibition (Klebsiella pneumoniae) [%],Inhibition (Candida albicans),Inhibition (Cryptococcus neoformans) [%],Inhibition (Klebsiella pneumoniae; 32 ug/mL),Inhibition (Cryptococcus neoformans; 32 ug/mL)
C=C1CC(C(=O)OC)(C(=O)OC)C[C@@H]1[C@H](c1ccccc1)n1ccc2ccc(Cl)cc21,17.79,3.75%,-67.72,,
C[C@]12CC[C@@](C3CC3)(O1)[C@H]1C=C[C@H](OC(=O)c3ccccc3)[C@H]12,,3.68% and 4.72%,,19.23% and 15.4%,
C=C1CC2(COC(C)(C)OC2)C[C@@H]1[C@@H](Nc1ccc(Br)cc1)c1ccccc1,31.4,6.45%,-62.96,,
C[C@]12CC[C@@](C3CCCC3)(O1)[C@H]1C=C[C@H](OC(=O)c3ccccc3)[C@H]12,19.59,4.96%,-56.17,,
C[C@]12CC[C@@](C)(O1)[C@H]1C=C[C@H](OC(=O)c3ccccc3)[C@H]12,15.14,5.91%,-25.36,,
C[C@]12CC[C@@](c3ccc4ccccc4c3)(O1)[C@H]1C=C[C@H](OC(=O)c3ccccc3)[C@H]12,30.93,2.97%,-55.94,,
C[C@]12CC[C@@](c3ccccc3)(O1)[C@H]1C=C[C@H](OC(=O)c3ccccc3)[C@H]12,,-1.59% and 4.39%,,,-55.26% and -63.64%
C=C1CC(C(=O)OC)(C(=O)OC)C[C@@H]1[C@@H](NS(=O)(=O)c1ccc(C)cc1)c1ccccc1,18.19,0.13%,-29.89,,
C[C@]12CC[C@@H](O1)[C@H]1C=C[C@H](OC(=O)c3ccccc3)[C@H]12,19.45,6.1%,-82.89,,
C=C1CC(COCc2ccc(OC)cc2)(COCc2ccc(OC)cc2)C[C@@H]1[C@@H](Nc1ccc(Br)cc1)c1ccccc1,3.98,-6.97%,-42.12,,
C=C1CC(C(=O)OC)(C(=O)OC)C[C@@H]1[C@H](c1ccccc1)n1ccc2ccccc21,21.67,-0.58%,-68.85,,
C[C@]12CC[C@@](c3ccc(C(F)(F)F)cc3)(O1)[C@H]1C=C[C@H](OC(=O)c3ccccc3)[C@H]12,,-0.5% and 4.46%,,10.18% and 19.4%,
C=C1CC(COC)(COC)C[C@@H]1[C@@H](Nc1ccc(Br)cc1)c1ccccc1,12.17,5.3%,-62.06,,
C[C@@H]1CC(=O)C=C2C(=O)[C@@H]3[C@@H](C3(C)C)[C@]21C,18.57,-0.58%,-14.72,,
